About 8,800 targets were measured; listed, in parts, are those with a hit and a random draw of the rest. About 0.5% of all pairs of compound and target were hits.
Key:
Test in all cases: log2 fold change, soluble protein after heating vs DMSO (PISA); higher = thermal stabilisation; K562 lysate, 10 uM; active = over 0.2 and 3.5 SD of the protein, either way, in both replicates (recomputed)
lapatinib = compound: CS(=O)(=O)CCNCc1ccc(-c2ccc3ncnc(Nc4ccc(OCc5cccc(F)c5)c(Cl)c4)c3c2)o1 [lapatinib]
Summary of the method: (§1)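 Values give the log-two fold change in thermal stability against solvent controls, from duplicates. Crude K562 extract at 1 mg/mL protein, made by dounce homogenisation in PBS pH 7.4 with 1 mM MgCl2, was treated with 10 μM compound for 30 min. After 3 min heating across 48°C-58°C, aliquots were pooled, adjusted to 0.5% NP-40 at 4°C and centrifuged at 21,000xg for 90 min. The supernatant was measured by TMTpro 16plex LC-MS/MS with channel sums equalised.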

pictilisib = compound: CS(=O)(=O)N1CCN(Cc2cc3nc(-c4cccc5[nH]ncc45)nc(N4CCOCC4)c3s2)CC1 [pictilisib]
Summary of the method: as §1

crizotinib = compound: C[C@@H](Oc1cc(-c2cnn(C3CCNCC3)c2)cnc1N)c1c(Cl)ccc(F)c1Cl [crizotinib]
Summary of the method: as §1

[1] = compound: C[C@H](C1=CC=C(C=C1)C(=O)NC2=C3C=CNC3=NC=C2)N
Summary of the method: as §1

duvelisib = compound: C[C@H](Nc1ncnc2nc[nH]c12)c1cc2cccc(Cl)c2c(=O)n1-c1ccccc1 [duvelisib]
Summary of the method: as §1

gandotinib = compound: Cc1cc(Nc2cc(CN3CCOCC3)c3nc(C)c(Cc4ccc(Cl)cc4F)n3n2)n[nH]1 [gandotinib]
Summary of the method: as §1

tozasertib = compound: Cc1cc(Nc2cc(N3CCN(C)CC3)nc(Sc3ccc(NC(=O)C4CC4)cc3)n2)n[nH]1 [tozasertib]
Summary of the method: as §1

doramapimod = compound: Cc1ccc(-n2nc(C(C)(C)C)cc2NC(=O)Nc2ccc(OCCN3CCOCC3)c3ccccc23)cc1 [doramapimod]
Summary of the method: as §1

bafetinib = compound: Cc1ccc(NC(=O)c2ccc(CN3CC[C@H](N(C)C)C3)c(C(F)(F)F)c2)cc1Nc1nccc(-c2cncnc2)n1 [bafetinib]
Summary of the method: as §1

[2] = compound: Cc1cccc(CC(=O)N2CCc3c2ccc(-c2cn(C)c4ncnc(N)c24)c3F)n1
Summary of the method: as §1

Measured: log2 fold change

HDLBP, A0A024R4E5
inactive: lapatinib 0.005 | pictilisib -0.017 | crizotinib -0.028 | [1] 0.002 | duvelisib -0.003 | gandotinib -0.03 | tozasertib 0.006 | doramapimod 0.018 | bafetinib -0.049 | [2] 0.013

GTF3C3 (UniProt Q9Y5Q9)
inactive: lapatinib -0.043 | pictilisib -0.051 | crizotinib -0.093 | [1] -0.108 | duvelisib 0.017 | gandotinib -0.037 | tozasertib 0.009 | doramapimod 0.012 | bafetinib -0.045 | [2] 0.084

HERC2 (UniProt O95714)
inactive: lapatinib -0.001 | pictilisib -0.007 | crizotinib -0.055 | [1] -0.041 | duvelisib 0.023 | gandotinib -0.007 | tozasertib 0.022 | doramapimod 0.058 | bafetinib -0.15 | [2] 0.153

INF2 (UniProt Q27J81)
inactive: lapatinib 0.024 | pictilisib -0.019 | crizotinib -0.043 | [1] 0.002 | duvelisib -0.051 | gandotinib -0.001 | tozasertib 0.04 | doramapimod 0.049 | bafetinib -0.068 | [2] 0.128

GSTP1 (UniProt P09211)
inactive: lapatinib -0.015 | pictilisib 0.021 | crizotinib -0.018 | [1] -0.025 | duvelisib 0.001 | gandotinib -0.035 | tozasertib -0.007 | doramapimod -0.006 | bafetinib 0.01 | [2] 0.003

GSE1 (UniProt Q14687)
Chain of UniProt Q14687 (Q14687 whole entry, looked up): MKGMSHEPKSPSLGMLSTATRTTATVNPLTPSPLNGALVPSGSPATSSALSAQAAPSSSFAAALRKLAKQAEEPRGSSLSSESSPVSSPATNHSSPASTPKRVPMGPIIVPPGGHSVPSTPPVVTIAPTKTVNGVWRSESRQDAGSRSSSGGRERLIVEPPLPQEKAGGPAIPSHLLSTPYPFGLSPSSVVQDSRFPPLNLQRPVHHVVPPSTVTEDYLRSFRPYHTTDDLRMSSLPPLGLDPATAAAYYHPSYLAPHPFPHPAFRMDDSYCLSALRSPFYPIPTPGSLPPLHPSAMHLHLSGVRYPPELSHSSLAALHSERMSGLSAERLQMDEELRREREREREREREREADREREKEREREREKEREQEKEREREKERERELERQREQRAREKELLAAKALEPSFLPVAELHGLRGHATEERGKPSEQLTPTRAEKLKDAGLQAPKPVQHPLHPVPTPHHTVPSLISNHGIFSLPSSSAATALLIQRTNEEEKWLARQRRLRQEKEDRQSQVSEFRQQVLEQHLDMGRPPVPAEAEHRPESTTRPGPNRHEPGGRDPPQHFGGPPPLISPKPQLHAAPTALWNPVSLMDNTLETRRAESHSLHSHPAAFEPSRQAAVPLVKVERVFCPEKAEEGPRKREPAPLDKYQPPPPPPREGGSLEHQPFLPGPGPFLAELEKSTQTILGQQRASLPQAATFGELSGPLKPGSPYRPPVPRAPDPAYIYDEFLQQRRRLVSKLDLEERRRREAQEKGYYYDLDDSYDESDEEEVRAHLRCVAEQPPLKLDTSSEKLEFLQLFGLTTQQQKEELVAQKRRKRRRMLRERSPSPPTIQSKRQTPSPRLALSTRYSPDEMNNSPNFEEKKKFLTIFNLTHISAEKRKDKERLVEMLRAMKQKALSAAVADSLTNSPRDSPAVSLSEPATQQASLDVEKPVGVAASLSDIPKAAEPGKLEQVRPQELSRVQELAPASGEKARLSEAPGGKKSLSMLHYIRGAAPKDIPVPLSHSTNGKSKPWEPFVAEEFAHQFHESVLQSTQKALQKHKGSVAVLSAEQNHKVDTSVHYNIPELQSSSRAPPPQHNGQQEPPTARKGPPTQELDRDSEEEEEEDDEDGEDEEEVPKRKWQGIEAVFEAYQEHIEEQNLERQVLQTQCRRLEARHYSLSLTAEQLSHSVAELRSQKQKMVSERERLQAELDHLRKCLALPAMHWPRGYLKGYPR
inactive: lapatinib 0.006 | pictilisib -0.032 | crizotinib -0.014 | [1] -0.073 | duvelisib -0.015 | gandotinib 0.011 | tozasertib 0.008 | doramapimod -0.019 | bafetinib -0.006 | [2] 0.051

HLCS (UniProt P50747)
inactive: lapatinib -0.026 | pictilisib -0.022 | crizotinib -0.009 | [1] 0.199 | duvelisib 0.016 | gandotinib -0.002 | tozasertib 0.006 | doramapimod 0.026 | bafetinib -0.045 | [2] -0.007

HNRNPUL1 (UniProt Q9BUJ2)
inactive: lapatinib -0.008 | pictilisib -0.05 | crizotinib 0.043 | [1] 0.005 | duvelisib 0.01 | gandotinib -0.013 | tozasertib 0.012 | doramapimod -0.107 | bafetinib 0.051 | [2] -0.023

GYPA (UniProt P02724)
Chain of UniProt P02724 (P02724 whole entry, looked up): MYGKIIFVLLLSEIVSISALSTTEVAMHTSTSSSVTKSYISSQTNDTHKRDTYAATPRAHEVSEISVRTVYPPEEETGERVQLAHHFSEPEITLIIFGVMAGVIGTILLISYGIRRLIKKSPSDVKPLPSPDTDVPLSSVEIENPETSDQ
active: [1] 0.528
inactive: lapatinib 0.074 | pictilisib -0.01 | crizotinib 0.017 | duvelisib 0.013 | gandotinib -0.197 | tozasertib -0.02 | doramapimod -0.033 | bafetinib 0.229 | [2] -0.234

ILK (UniProt Q13418)
inactive: lapatinib 0.01 | pictilisib -0.005 | crizotinib -0.038 | [1] 0.01 | duvelisib -0.036 | gandotinib -0.015 | tozasertib 0.005 | doramapimod 0.004 | bafetinib -0.002 | [2] 0.007

HS1BP3 (UniProt Q53T59)
Chain of UniProt Q53T59 (Q53T59 whole entry, looked up): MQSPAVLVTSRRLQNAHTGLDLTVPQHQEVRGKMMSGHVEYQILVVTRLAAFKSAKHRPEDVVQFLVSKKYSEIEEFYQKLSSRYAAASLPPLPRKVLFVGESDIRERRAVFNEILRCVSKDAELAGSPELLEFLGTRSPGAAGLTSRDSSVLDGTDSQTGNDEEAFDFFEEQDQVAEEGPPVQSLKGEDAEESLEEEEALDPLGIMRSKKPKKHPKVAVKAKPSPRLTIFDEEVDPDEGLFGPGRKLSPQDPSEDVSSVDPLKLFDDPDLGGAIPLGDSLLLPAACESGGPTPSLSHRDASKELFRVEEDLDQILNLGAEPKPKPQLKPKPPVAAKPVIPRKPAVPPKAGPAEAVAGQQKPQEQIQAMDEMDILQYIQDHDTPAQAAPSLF
inactive: lapatinib 0.024 | pictilisib -0.019 | crizotinib 0.006 | duvelisib -0.047 | gandotinib 0.068 | tozasertib 0.021 | doramapimod -0.019 | bafetinib -0.048 | [2] 0.074
active: [1] -0.253

HNRNPDL (UniProt O14979)
inactive: lapatinib 0.04 | pictilisib -0.002 | crizotinib -0.005 | [1] 0.016 | duvelisib 0.04 | gandotinib -0.025 | tozasertib -0.056 | doramapimod 0.104 | bafetinib 0.072 | [2] -0.035

HAUS8 (UniProt Q9BT25)
inactive: lapatinib -0.022 | pictilisib -0.02 | crizotinib -0.055 | [1] 0.057 | duvelisib -0.075 | gandotinib 0.045 | tozasertib 0.027 | doramapimod -0.007 | bafetinib -0.037 | [2] 0.027

HDAC10 (UniProt Q969S8)
inactive: lapatinib -0.101 | pictilisib -0.019 | crizotinib -0.015 | [1] -0.042 | duvelisib -0.014 | gandotinib 0.029 | tozasertib 0.068 | doramapimod -0.046 | bafetinib 0.035 | [2] 0.061

HMGCL (UniProt P35914)
inactive: lapatinib -0.005 | pictilisib -0.029 | crizotinib 0.012 | [1] 0.033 | duvelisib 0.002 | gandotinib -0.029 | tozasertib 0.026 | doramapimod 0.008 | bafetinib -0.016 | [2] -0.031

IL18R1 (UniProt Q13478)
Chain of UniProt Q13478 (Q13478 whole entry, looked up): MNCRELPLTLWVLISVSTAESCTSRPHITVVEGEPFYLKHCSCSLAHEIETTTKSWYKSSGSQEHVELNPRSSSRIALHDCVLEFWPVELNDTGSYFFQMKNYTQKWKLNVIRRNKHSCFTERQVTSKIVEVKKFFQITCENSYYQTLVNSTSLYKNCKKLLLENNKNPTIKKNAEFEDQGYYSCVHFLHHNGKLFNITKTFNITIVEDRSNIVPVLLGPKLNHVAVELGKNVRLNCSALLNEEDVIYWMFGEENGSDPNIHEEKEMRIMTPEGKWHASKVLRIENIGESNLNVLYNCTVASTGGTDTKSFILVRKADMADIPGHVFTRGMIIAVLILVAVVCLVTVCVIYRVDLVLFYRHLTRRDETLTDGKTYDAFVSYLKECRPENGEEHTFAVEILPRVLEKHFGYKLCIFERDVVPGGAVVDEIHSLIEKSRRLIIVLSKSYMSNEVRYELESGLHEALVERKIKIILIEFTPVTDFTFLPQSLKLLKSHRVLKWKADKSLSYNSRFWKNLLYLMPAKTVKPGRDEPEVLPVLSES
inactive: lapatinib -0.112 | pictilisib 0.207 | crizotinib -0.076 | [1] -0.116 | duvelisib -0.049 | gandotinib 0.092 | tozasertib 0.063 | doramapimod -0.111 | bafetinib -0.031 | [2] 0.045

IMMT (UniProt Q16891)
Chain of UniProt Q16891 (Q16891 whole entry, looked up): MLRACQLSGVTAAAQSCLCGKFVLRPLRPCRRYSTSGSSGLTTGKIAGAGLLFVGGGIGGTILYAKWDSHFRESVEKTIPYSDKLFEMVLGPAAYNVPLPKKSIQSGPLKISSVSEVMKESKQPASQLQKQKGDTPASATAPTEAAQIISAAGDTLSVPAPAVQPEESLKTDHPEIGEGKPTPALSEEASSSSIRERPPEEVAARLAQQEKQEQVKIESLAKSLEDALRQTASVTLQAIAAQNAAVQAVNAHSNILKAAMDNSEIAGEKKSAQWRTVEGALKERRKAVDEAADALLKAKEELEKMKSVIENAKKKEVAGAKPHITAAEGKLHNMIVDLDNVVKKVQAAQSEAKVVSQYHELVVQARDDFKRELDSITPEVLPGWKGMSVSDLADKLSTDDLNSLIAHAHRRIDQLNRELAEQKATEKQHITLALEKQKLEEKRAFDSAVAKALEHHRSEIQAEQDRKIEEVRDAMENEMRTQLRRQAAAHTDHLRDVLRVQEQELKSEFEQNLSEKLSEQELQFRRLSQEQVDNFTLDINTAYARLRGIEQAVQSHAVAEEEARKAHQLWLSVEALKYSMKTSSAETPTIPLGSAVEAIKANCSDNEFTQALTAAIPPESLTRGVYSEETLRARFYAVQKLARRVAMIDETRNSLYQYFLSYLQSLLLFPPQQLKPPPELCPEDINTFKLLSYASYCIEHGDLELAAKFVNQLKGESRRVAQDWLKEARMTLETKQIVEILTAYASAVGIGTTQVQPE
inactive: lapatinib -0.058 | pictilisib 0.001 | crizotinib -0.049 | [1] -0.006 | duvelisib -0.039 | gandotinib -0.134 | tozasertib 0.02 | doramapimod 0.011 | bafetinib -0.053 | [2] 0.023

HNRNPAB isoform 3 (UniProt Q99729)
Chain of UniProt Q99729 (Q99729 whole entry, looked up): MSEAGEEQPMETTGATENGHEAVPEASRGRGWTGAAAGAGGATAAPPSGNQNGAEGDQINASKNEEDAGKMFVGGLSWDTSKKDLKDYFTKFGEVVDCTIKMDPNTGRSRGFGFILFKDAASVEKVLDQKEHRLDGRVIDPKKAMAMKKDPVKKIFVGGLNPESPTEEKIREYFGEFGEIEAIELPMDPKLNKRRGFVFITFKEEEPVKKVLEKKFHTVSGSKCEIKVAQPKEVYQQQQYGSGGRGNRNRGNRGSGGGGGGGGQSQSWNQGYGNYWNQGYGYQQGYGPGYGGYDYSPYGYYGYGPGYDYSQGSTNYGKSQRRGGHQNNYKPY
inactive: lapatinib 0.007 | pictilisib 0.01 | crizotinib 0.04 | [1] -0.068 | duvelisib -0.009 | gandotinib 0.019 | tozasertib -0.02 | doramapimod -0.058 | bafetinib -0.002 | [2] 0.033

GTF2H4 (UniProt Q92759)
inactive: lapatinib -0.026 | pictilisib 0.027 | crizotinib -0.025 | [1] 0.061 | duvelisib -0.01 | gandotinib -0.14 | tozasertib 0.031 | doramapimod 0 | bafetinib -0.039 | [2] 0.038

HSPA8 (UniProt E9PN89)
active: [1] -0.706
inactive: lapatinib 0.046 | pictilisib 0.05 | crizotinib -0.31 | duvelisib 0.004 | gandotinib 0.169 | tozasertib 0.074 | doramapimod 0.314 | bafetinib -0.021 | [2] 0.299

HACE1 (UniProt Q8IYU2)
inactive: lapatinib -0.05 | pictilisib 0.005 | crizotinib 0.026 | duvelisib 0.033 | gandotinib 0.302 | tozasertib -0.036 | doramapimod 0.015 | bafetinib -0.036 | [2] 0.426
active: [1] -0.491

HMGB1 (UniProt P09429)
inactive: lapatinib 0.017 | pictilisib 0.02 | crizotinib -0.024 | duvelisib 0.028 | gandotinib -0.097 | tozasertib 0.03 | doramapimod -0.014 | bafetinib 0.079 | [2] -0.154
active: [1] 0.304

ICAM2 (UniProt P13598)
inactive: lapatinib -0.008 | pictilisib -0.08 | crizotinib -0.002 | duvelisib -0.035 | gandotinib -0.04 | tozasertib -0.01 | doramapimod -0.014 | bafetinib 0.013 | [2] -0.075
active: [1] 0.293

GLB1 (UniProt P16278)
inactive: lapatinib -0.02 | pictilisib 0.001 | crizotinib -0.003 | [1] -0.017 | duvelisib 0.004 | gandotinib 0.012 | tozasertib -0.084 | doramapimod 0.016 | bafetinib -0.03 | [2] 0.008

KHK isoform 2 (UniProt P50053)
inactive: lapatinib -0.066 | pictilisib -0.015 | crizotinib -0.032 | duvelisib 0 | gandotinib -0.058 | tozasertib 0.018 | doramapimod 0.031 | bafetinib 0.001 | [2] -0.163
active: [1] 0.248

GTF3C5 isoform 3 (UniProt Q9Y5Q8)
inactive: lapatinib -0.009 | pictilisib -0.01 | crizotinib -0.047 | [1] -0.014 | duvelisib -0.02 | gandotinib -0.002 | tozasertib -0.012 | doramapimod 0.063 | bafetinib -0.047 | [2] 0.02

GRB10 (UniProt Q13322)
inactive: lapatinib -0.029 | pictilisib -0.034 | crizotinib -0.028 | [1] -0.125 | duvelisib 0.029 | gandotinib 0.016 | tozasertib -0.06 | doramapimod 0.021 | bafetinib -0.049 | [2] 0.099

IARS (UniProt P41252)
Chain of UniProt P41252 (P41252 whole entry, looked up): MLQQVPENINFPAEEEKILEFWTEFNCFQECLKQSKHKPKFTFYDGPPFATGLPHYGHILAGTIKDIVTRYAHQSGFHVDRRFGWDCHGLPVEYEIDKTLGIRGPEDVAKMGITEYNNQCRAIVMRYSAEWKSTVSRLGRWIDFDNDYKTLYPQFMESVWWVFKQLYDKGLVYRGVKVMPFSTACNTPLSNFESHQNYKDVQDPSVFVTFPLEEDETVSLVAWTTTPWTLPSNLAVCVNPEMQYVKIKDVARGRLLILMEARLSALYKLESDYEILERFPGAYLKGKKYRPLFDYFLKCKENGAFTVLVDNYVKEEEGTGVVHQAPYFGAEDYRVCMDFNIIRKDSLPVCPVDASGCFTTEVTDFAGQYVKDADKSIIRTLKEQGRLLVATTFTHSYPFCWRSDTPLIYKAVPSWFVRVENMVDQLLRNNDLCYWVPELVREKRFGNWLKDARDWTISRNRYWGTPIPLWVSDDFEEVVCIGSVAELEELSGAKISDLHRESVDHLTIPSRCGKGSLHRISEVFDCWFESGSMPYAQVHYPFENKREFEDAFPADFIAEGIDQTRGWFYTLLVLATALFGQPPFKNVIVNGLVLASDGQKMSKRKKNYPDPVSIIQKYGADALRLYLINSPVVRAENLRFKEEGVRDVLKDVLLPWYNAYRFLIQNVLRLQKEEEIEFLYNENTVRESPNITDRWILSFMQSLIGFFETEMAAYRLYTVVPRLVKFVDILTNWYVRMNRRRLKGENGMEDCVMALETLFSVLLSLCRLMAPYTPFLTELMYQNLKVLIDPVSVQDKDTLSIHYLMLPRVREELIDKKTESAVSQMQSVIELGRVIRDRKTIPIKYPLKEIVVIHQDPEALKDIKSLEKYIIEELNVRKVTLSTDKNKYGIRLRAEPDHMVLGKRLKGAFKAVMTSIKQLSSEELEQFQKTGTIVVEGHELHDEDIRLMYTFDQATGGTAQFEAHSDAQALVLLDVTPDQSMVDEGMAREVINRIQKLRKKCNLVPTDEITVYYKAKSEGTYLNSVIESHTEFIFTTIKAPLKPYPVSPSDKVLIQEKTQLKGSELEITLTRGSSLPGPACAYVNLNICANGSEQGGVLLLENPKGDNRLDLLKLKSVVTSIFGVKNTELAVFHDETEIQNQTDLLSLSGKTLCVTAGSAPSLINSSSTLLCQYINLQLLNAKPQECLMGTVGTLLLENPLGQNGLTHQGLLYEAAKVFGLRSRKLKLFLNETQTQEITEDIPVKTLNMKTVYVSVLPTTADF
inactive: lapatinib -0.032 | pictilisib -0.006 | crizotinib -0.045 | [1] 0.059 | duvelisib -0.001 | gandotinib -0.13 | tozasertib 0.013 | doramapimod 0.016 | bafetinib -0.015 | [2] -0.041

HSD17B10 (UniProt Q99714)
Chain of UniProt Q99714 (Q99714 whole entry, looked up): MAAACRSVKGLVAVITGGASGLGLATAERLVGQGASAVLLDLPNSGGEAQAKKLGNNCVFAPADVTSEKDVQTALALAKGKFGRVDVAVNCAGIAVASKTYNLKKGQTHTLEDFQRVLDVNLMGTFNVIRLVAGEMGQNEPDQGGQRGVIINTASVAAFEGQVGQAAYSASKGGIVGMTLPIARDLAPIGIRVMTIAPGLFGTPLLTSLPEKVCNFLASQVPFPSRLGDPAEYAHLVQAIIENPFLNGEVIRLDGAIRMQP
inactive: lapatinib -0.031 | pictilisib -0.013 | crizotinib 0.002 | [1] -0.049 | duvelisib 0.013 | gandotinib 0.022 | tozasertib -0.031 | doramapimod -0.008 | bafetinib 0 | [2] 0.026

From the supplement of paper PMC10849652
